# Assay outcomes deposited in PubChem BioAssay by University of Kansas High Throughput Screening Laboratory.
# The entries come from a sample that favours hits as a whole.
# Pf apPOL inh – Pf-apPOL inhibitors, biochemical, fluorescence; Plasmodium falciparum apicoplast DNA polymerase (apPOL); Recombinant Pf-apPOL, molecular beacon fluorescence, 1.5 h; AID 1794808, 2022; inhibition, % at 10 µM; 210,000 tested, 0.25% active
# mHTT-CaM PPI inh – mutant huntingtin-calmodulin interaction inhibitors – biochemical, AlphaScreen, primary screen | P42858 | AlphaScreen His-mHTT/GST-CaM binding, luminescence | inhibition, % at 15 µM | 190,000 tested, 3.6% active | AID 1671202, 2021;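 note: 0% = both proteins with DMSO and 100% = one protein alone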
# Target sequence (P42858 whole entry, looked up, stated change not applied): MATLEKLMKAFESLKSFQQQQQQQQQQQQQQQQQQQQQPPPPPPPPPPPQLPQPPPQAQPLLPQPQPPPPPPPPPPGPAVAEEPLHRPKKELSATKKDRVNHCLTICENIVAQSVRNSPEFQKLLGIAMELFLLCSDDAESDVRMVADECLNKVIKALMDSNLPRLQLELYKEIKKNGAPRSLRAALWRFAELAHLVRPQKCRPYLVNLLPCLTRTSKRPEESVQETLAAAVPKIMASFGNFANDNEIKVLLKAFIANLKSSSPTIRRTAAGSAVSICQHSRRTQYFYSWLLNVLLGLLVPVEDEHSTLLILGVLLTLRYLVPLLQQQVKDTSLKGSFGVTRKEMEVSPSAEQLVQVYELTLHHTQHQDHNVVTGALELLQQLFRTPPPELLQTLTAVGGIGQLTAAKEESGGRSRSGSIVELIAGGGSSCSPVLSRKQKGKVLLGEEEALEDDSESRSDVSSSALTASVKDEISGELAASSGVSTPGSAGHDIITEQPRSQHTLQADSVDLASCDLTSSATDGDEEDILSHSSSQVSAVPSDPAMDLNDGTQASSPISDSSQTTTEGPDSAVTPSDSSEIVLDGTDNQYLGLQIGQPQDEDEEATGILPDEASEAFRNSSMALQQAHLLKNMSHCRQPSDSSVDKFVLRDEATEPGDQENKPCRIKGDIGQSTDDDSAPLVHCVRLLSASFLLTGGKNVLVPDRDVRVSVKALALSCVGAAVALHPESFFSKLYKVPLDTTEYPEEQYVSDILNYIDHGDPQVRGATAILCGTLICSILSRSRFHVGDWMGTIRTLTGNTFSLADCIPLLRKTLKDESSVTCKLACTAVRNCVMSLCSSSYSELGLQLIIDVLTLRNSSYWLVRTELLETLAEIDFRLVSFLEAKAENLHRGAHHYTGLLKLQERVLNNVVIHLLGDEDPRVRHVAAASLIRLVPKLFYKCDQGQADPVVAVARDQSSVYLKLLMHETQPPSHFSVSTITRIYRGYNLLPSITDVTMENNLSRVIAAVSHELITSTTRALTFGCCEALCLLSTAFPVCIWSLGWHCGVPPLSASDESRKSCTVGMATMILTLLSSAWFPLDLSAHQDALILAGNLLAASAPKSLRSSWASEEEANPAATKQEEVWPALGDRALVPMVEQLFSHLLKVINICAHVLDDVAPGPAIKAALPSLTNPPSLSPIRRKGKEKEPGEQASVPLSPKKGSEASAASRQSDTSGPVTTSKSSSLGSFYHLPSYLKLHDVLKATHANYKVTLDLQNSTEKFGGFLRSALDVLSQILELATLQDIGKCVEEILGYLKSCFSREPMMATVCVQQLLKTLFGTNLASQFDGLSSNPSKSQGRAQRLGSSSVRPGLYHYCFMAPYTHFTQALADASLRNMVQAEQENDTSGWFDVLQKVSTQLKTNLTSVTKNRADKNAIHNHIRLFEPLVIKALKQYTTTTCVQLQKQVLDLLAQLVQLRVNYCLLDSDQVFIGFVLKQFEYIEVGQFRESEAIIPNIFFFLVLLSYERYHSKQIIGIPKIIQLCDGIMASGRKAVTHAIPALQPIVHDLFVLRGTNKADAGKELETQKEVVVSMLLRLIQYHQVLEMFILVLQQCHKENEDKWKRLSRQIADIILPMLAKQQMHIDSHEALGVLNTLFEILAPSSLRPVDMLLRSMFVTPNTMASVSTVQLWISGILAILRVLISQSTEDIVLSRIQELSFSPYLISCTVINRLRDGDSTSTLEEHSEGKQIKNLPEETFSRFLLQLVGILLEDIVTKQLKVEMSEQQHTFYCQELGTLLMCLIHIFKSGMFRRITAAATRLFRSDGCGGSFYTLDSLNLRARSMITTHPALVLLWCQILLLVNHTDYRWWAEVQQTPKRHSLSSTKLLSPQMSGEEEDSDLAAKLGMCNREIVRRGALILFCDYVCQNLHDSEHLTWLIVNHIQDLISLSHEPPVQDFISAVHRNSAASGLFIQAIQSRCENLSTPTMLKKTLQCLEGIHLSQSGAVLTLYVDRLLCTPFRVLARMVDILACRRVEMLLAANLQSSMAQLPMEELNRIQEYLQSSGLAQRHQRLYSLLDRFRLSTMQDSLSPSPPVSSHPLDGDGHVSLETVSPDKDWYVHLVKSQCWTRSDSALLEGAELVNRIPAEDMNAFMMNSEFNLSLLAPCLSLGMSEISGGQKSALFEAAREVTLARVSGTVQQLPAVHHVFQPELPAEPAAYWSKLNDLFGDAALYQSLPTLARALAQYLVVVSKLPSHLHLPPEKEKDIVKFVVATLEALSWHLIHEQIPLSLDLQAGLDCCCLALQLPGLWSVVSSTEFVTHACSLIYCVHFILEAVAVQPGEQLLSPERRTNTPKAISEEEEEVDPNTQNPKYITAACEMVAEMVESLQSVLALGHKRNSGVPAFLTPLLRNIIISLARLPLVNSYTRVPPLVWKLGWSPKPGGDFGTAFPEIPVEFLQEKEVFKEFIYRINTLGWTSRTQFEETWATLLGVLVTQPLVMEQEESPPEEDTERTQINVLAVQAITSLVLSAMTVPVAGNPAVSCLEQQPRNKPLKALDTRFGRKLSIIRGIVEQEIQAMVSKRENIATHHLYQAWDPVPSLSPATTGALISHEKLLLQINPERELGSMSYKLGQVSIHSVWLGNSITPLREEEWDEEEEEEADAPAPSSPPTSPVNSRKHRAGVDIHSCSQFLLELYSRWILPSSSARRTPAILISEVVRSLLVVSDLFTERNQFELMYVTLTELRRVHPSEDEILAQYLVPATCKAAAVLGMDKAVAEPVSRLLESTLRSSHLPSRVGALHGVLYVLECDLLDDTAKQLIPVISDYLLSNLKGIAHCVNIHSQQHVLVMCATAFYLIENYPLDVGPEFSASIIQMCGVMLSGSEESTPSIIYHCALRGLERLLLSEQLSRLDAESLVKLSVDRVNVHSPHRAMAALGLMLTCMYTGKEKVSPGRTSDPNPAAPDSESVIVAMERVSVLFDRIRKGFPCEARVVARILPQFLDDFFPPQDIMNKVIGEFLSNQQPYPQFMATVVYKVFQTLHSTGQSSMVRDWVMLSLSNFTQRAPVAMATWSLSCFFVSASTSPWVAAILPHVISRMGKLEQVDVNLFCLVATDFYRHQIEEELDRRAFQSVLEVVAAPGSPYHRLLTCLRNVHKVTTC
# The depositor's hits bear a star; . = no result shown. Cut-off read from the data, not from the text of the source: active = inhibition above about 50%; inactive = the rest.
SMILES,Pf apPOL inh,mHTT-CaM PPI inh
Cc1ccc(S(=O)(=O)Nc2cccc(C(=O)Nc3nnc(-c4cccs4)o3)c2)cc1,-237,82*
O=C(CC1(O)C(=O)N(Cc2ccc(Cl)cc2)c2ccccc21)c1cccnc1 (stereo unspecified),-2,25
CCOc1cc(/C=C(\C#N)c2nc3ccc(C)cc3[nH]2)cc(I)c1O,-1,80*
C[C@H](c1ccccc1)N1C[C@H](COCc2ccccc2)Oc2cc(N3CC[C@@H](O)C3)ccc2S1(=O)=O,11,54*
CCOc1ccc(C(=O)NCC2(O)CCCC2)cc1,-8,0
COc1ccc(CNC(=O)C(=O)NCc2ccccc2Cl)cc1,7,-2
CSC1=NSC2=NC(=O)/C(=C\c3ccc([N+](=O)[O-])o3)C(=N)N12,0,100*
COc1ccc(-c2nc3ccccn3c2NC(=O)c2ccc(Cl)c([N+](=O)[O-])c2)cc1,3,49
CC[C@@H]1C(c2cccc(C)c2)=NN(c2ccccc2)[C@H]1C(=O)N1CCOC1=O,-4,-22
Cc1ccc2c(c1)/C(=C/c1ccc(Cl)cc1)C(=O)N2,-2,36
O=C1CC(NCc2ccccn2)C(=O)N1c1ccc(F)cc1 (stereo unspecified),-2,100*
CSCCC(C)(O)CNC(=O)C(C)Oc1ccccc1 (stereo unspecified),-2,-4
Cc1ccc(N(C(=O)c2ccccc2)C2C=CS(=O)(=O)C2)cc1 (stereo unspecified),-3,-4
COc1ccc(C2/C=C\CN(C(=O)C3CCCCC3)[C@@H](C)C(=O)N2Cc2ccc(F)cc2)cc1 (stereo partly specified),-3,33
CCCC(C)NC(=O)c1cccc([N+](=O)[O-])c1C (stereo unspecified),-2,-2
Cc1noc(C2CN(C(=O)Nc3ccc(C)c(F)c3)CC23CCOCC3)n1 (stereo unspecified),2,1
CCOc1ccccc1NC(=O)CCN1CCN(C2c3ccccc3-c3ccccc32)CC1,0,57*
COc1cccc(NC2=C(N3CCCC3)C(=O)c3ccccc3C2=O)c1,0,100*
CCOc1ccc(C(F)(F)F)cc1NC(=O)c1ccc(OC)c(OC)c1,2,-1
CC(=NS(=O)(=O)c1ccc(C)cc1)N1CCCN(S(=O)(=O)c2ccc(C)cc2)C1C(C)C (stereo unspecified),6,0
Cc1cccc(C(=O)N2N=C(c3ccc(Cl)cc3)CC2(O)C(F)(F)F)c1 (stereo unspecified),-7,89*
Cc1cc(C(=O)Nc2ccc(O)c(-c3nc4ccccc4o3)c2)ccc1[N+](=O)[O-],-2,22
CC(=O)N1CCN(C(=O)CN2CCc3sccc3C2c2ccccc2)CC1 (stereo unspecified),-3,14
Cc1cccc(CSc2nnc3ccc(-c4ccncc4)nn23)c1,2,0
O=C(c1cccnc1N1CCNC(c2ccccc2)C1)N1CCCN(c2ncccn2)CC1 (stereo unspecified),4,-3
SMILES,Pf apPOL inh,mHTT-CaM PPI inh
CCCCC(=O)N1CCN(c2nc(C(C)C)c3c(c2C#N)CC(C)(C)OC3)CC1,-5,-2
COc1ccc(C(=O)CSC2=N/C(=C\c3ccc(O)c(OC)c3)C(=O)N2c2ccccc2)cc1,12,14
CC(C)(C)c1ccc(Oc2ccc(C(C)(C)C)cc2C(C)(C)C)c(C(C)(C)C)c1,-10,.
Cc1cc(C)cc(N2C(=O)C3N=NN(c4cc(C)cc(C)c4)C3C2=O)c1 (stereo unspecified),2,-10
O=C(COc1ccc(/C=C2/NC(=O)N(Cc3ccc(Cl)cc3)C2=O)cc1)Nc1ccc(F)cc1,1,9
COc1ccc(S(=O)(=O)N=C2C=C(Nc3ccc(C)cc3)C(=O)c3ccccc32)cc1,-3,75*
CCOc1ccccc1NC(=O)N1CCC2(CC1)Nc1cc(F)ccc1-n1cccc12,4,52*
COc1ccccc1C(=O)N1CCCC(c2ccnc(Nc3ccccc3C)n2)C1 (stereo unspecified),-5,52*
O=[N+]([O-])c1cccc(-c2ccc(CN3CCN(c4ccccc4)CC3)o2)c1,-1,56*
Cc1ccc(Cl)cc1NC(=O)CCc1ccc2nc[nH]c2c1,-3,1
Oc1c(C=NCc2ccccc2)[nH]c2ccc(Br)c(Cl)c12,8,36
CC(=O)Nc1ccc(SC[C@H](CC(C)C)N2CCN(CCc3ccccc3)CCC2=O)cc1,-4,50
O=C(CN1C(=O)/C(=C/c2ccccc2F)Sc2ccccc21)N1CCN(C2CCCCC2)CC1,-22,75*
CCN(CCCNS(=O)(=O)c1ccc(Cl)s1)c1cccc(C)c1,-3,65*
COc1ccc(N2CCN(c3ncc4c(n3)CCN(Cc3ccccc3OC)C4)CC2)cc1,-5,53*
Cc1c(Cl)cccc1NC(=O)N1CCC2(CC1)Nc1cc(F)ccc1-n1cccc12,-2,41
O=C1C=CC(=NS(=O)(=O)c2ccc(F)cc2)C=C1,-9,50*
COc1ccc(CN(CCC2(C(C)C)CCOC(C)(C)C2)C(C)=O)cc1OC (stereo unspecified),0,15
NC1CCCc2c1[nH]c1ccc([N+](=O)[O-])cc21 (stereo unspecified),3,12
Cc1cc2c(N3CCCC(C(=O)N4CCN(C5CCCCC5)CC4)C3)nccc2s1 (stereo unspecified),-5,40
Cc1ccc(C(O)CN2CCN(c3ccccc3)CC2)c(C)c1 (stereo unspecified),12,3
CC1CCC(C)N(C(=O)c2cc3n(n2)C(C(F)(F)F)CC(c2ccccc2)N3)C1 (stereo unspecified),-1,30
CC(C)NC(=O)N1CCc2[nH]cnc2C1c1ccncc1 (stereo unspecified),0,-8
Cc1[nH]c2ccccc2c1C(c1ccncc1)N1CCC(C)CC1 (stereo unspecified),-4,22
Cc1c(C(=O)O)sc2ncn(CC(=O)Nc3cccc(C(F)(F)F)c3)c(=O)c12,-1,3
SMILES,Pf apPOL inh,mHTT-CaM PPI inh
O=C1C=CC(=O)N1c1cc(Sc2ccc(F)cc2)cc([N+](=O)[O-])c1,5,85*
Cc1nn(CCCC(=O)Nc2cc(Oc3ccc(F)cc3F)cc([N+](=O)[O-])c2)c(C)c1[N+](=O)[O-],-5,80*
Cc1ccc(S(=O)(=O)N2CCc3nc(NC(=O)c4cccnc4)sc3C2)cc1,-4,-1
O=C(OCc1cn([C@H]2C[C@H](c3ccc(Cl)cc3)N(Cc3cccs3)C[C@@H]2O)nn1)c1ccccc1,-2,34
COc1ccccc1N1CCN(C(=O)c2ccc(Cl)cc2[N+](=O)[O-])CC1,7,7
CCOc1ccccc1C1CC(c2ccc(I)cc2)Nc2ncnn21 (stereo unspecified),10,54*
Cc1cccc(S(=O)(=O)N2CCCC2c2nc(-c3cccc(C(F)(F)F)c3)no2)c1 (stereo unspecified),-2,-40
Oc1ccc(/C=C/c2nc(-c3ccccc3O)n(-c3ccccc3)n2)c(O)c1,-77,96*
CC(C(=O)NCc1ccccn1)N1CCN(c2ccccc2Cl)CC1 (stereo unspecified),-24,75*
CCSc1ccc(-c2cccc(NC(=O)C3CCCO3)c2)nn1 (stereo unspecified),-4,3
COc1cc(-c2nc3ccccn3c2N=Cc2ccccc2)ccc1O,-6,38
CC(C)CCNC(=O)Cn1nc(S(=O)(=O)c2cccc(F)c2)ccc1=O,3,-5
O=C(c1ccc(S(=O)(=O)N2CCOCC2)o1)N1CCN(c2cccc(Cl)c2)CC1,-8,36
COc1ccc(-c2c3c(=O)n(C)c(=O)n(C)c3cn2-c2ccccc2N)cc1,7,15
COc1ccc2[nH]cc(CCN3CC(C(=O)Nc4ccc(Cl)cc4)CC3=O)c2c1 (stereo unspecified),-3,40
COc1ccc(S(=O)(=O)Nc2ccccc2NS(=O)(=O)c2ccc(OC)cc2)cc1,3,6
CCN(C(=O)c1ccc2[nH]c3c(c2c1)CN(C(C)=O)CC3)c1cccc(C)c1,-4,84*
COc1cc(/C=C2\C(=O)Nc3ccc(Br)cc32)cc(Cl)c1O,-38,100*
COc1ccc(OC)c(NC(=O)c2ccc(Cl)cc2)c1,-3,-6
O=C1Nc2cc(C(=O)N3CCC4(CC3)OCCO4)ccc2SC1N1CCOCC1 (stereo unspecified),-12,-5
CN(CC(=O)Nc1ccc(OC(F)(F)F)cc1)S(=O)(=O)c1cccs1,-4,-9
CCOc1ccc(NC(=O)N2CCc3[nH]cnc3C2c2ccccn2)cc1 (stereo unspecified),-7,94*
